# Rows were chosen to be rich in hits. Some 0.95% of all compounds tested hit in one or more screens of this group.
# RE007 growth inh – less growth of the S. pombe RE007 Vpr strain; 360,000 compounds, 0.21% hits; AID 651644; Potency, µM (doses to about 92.2 µM), for inactives: at the highest dose activity change, negative = less growth, actives largely listed as inhibitors; S. pombe RE007 Vpr strain, BacTiter-Glo ATP luminescence, 24 h; active = well fitted falling curve with a large enough effect; inconclusive = small, poorly fitted or top-dose-only effect; inactive = no such curve, though single readings can be large or run the other way; note: nearly all actives have a fitted effect of over 50% in size
#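 Fission yeast strain RE007, carrying one chromosomally integrated HIV-1 vpr copy, was seeded at OD 0.01 in PMG+AL medium with 23 nL pinned compound. After 24 h at 30 °C and 99% humidity, viability was read by BacTiter-Glo luminescence.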
# LmPK inhibitor – inhibitors of Leishmania mexicana pyruvate kinase | Q27686 | AID 1721 | purified LmPK, Kinase-Glo ATP luminescence, 1 h | Potency, µM (doses to about 57.5 µM), inactives show at the top dose activity change, negative = inhibition, hits mostly inhibitors | 290,000 compounds, 0.37% hits
#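 ATP generated from ADP (0.1 mM) and PEP (0.5 mM) by 0.1 nM LmPK over 1 h at room temperature (pH 7.2 imidazole buffer) was detected by coupled luciferase luminescence. Values were normalized to uninhibited and no-enzyme wells.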
# Tb PYK inh – blocks Trypanosoma brucei pyruvate kinase. Q57TT1. TbPYK enzyme, Kinase-Glo Plus ATP luminescence, 45 min. Potency, µM (titrated, usually from 76.8 µM), for the others: at the top dose activity, negative = inhibition, most hits filed as inhibitors. 410,000 compounds, 0.12% hits. AID 624173; note: nearly all actives have a fitted effect of over 50% in size
#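 T. brucei PYK with substrate was exposed to pin-transferred compounds across a concentration series, then started with 130 uM ADP (final). After 45 min at room temperature, Kinase-Glo Plus luminescence was read, normalized and curve-fitted.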
# Giardia FBPA inh – Giardia lamblia aldolase inhibition. A8B2U2. purified Giardia FBPA. Potency, µM (titrated, usually from 59.6 µM), inactives show top-dose activity, negative = inhibition, most hits filed as inhibitors. 290,000 compounds, 0.71% hits; note: nearly all actives have a fitted effect of over 55% in size
# Target sequence (A8B2U2 whole entry, looked up): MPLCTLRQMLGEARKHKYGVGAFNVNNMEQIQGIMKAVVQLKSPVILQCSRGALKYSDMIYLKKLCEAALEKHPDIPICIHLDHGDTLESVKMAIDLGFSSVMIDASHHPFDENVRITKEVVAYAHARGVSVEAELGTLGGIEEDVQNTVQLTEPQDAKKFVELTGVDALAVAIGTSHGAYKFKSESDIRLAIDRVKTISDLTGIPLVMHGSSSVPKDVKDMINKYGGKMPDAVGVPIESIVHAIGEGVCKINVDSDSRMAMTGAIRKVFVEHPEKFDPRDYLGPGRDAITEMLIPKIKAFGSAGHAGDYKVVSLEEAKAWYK
#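 40 nM FBPA preincubated 10 min at RT with compound (up to 57.5 uM final), then substrate plus GAPDH/TPI/NAD/arsenate coupling and diaphorase/resazurin added. Fluorescence read after 20 min at RT, 525/598 nm.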
# * marks the source's active call; other numbers are inactive results; ? = inconclusive; . = no result given; [ ] = dose if it differs, or a comment. Unless noted, calls come from the whole dose curve; as a rule, active = well fitted curve in the direction sought with a large enough effect; inconclusive = small, poorly fitted or top-dose-only effect, or another doubt; inactive = no such curve, though single readings can be large; an effect the other way counts as inactive or inconclusive. % is set by controls: 0 for no effect and ±100 for the full control effect; potency is the fitted concentration of half-maximal effect.
SMILES,RE007 growth inh,LmPK inhibitor,Tb PYK inh,Giardia FBPA inh
COC(=O)C(C(C)=O)C1=C/C(=N\S(=O)(=O)c2ccc(C)cc2)c2ccccc2C1=O (stereo unspecified),-10.1%,?,-24.0%,12.6µM*
CC(=O)O[C@@H]1C(=O)O[C@H]2[C@@H]1OC(=O)[C@@H]2OC(C)=O,.,.,1.2%,.
Cc1cccc(OCc2n[nH]c(=S)n2-c2ccccc2)c1,0.6%,-1.0%,?,4.2%
CCOC(=O)c1[nH]c(=S)n(Cc2ccccc2)c1C(=O)OCC,3.4%,.,?,.
N/C(=N\N=C\c1cccc(O)c1)c1nonc1N,-10.8%,11.2µM*,?,-3.0%
O=C(Nc1cc(Cl)ccc1Cl)c1ccco1,-5.2%,5.8%,2.6%,10.5%
Oc1ccc(/C=N/Nc2nn3cnnc3c3ccccc23)cc1,-23.3%,14.1µM*,-0.3%,-16.3%
Cc1ccc(NC(=O)Nc2nnc(-c3ccccc3)o2)cc1,-15.2%,0.9%,-2.8%,7.3%
Cc1ccc(S(=O)(=O)NC(C)CCc2ccccc2)cc1C(N)=O (stereo unspecified),3.7%,-7.6%,-1.3%,20.6%
O=[N+]([O-])c1ccccc1-c1ccc(C(=S)N2CCCC2)o1,-4.9%,-9.4%,?,15.8µM*
Cc1cccc(N2C(=O)CC(N3CCOCC3)C2=O)c1 (stereo unspecified),-28.4%,0.1%,-7.6%,2.4%
COc1ccc(-n2c(-c3ccc(Br)cc3)n[nH]c2=S)cc1,3.3%,10µM*,?,21.6%
CC(=O)OC1CCC2(C)C(=CCC3C2CCC2(C)C(C(C)=O)CCC32)C1 (stereo unspecified),.,.,2.2%,.
Cc1ccc(-n2cnc3cc(NCc4cccs4)ccc32)cc1,22.4µM*,5.8%,-13.2%,-20.6%
CC(CC(=O)Nc1ccc(Cl)c(S(=O)(=O)N2CCOCC2)c1)c1ccccc1 (stereo unspecified),4.2%,.,-3.9%,.
O=C(/C=C/c1cccnc1)c1ccc(O)cc1,-2.5%,-13.3%,-5.3%,0.5%
CCN(CC)Cc1cc(O)c(CN(CC)CC)cc1O,-2.9%,-5.5%,10µM*,5.61µM*
O=c1ccn(-c2cccc(C(F)(F)F)c2)nc1-c1ccn(-c2ccccc2)n1,0.0%,1.3%,-2.3%,31.6µM*
CCOC(=O)/C(C#N)=C1/C(=O)N(Cc2ccccc2)c2ccccc21,-8.6%,-6.6%,-0.7%,9.98µM*
Fc1ccc(-n2c(-c3ccco3)n[nH]c2=S)cc1,11.8%,?,8.91µM*,-16.7%
COc1ccc(CN2CCC(n3nccc3NC(=O)c3cccc(F)c3)CC2)cc1O,18.5%,-10.0%,-3.6%,0.9%
CCOC(=O)CNC(=O)c1sc(NC(=O)c2ccccc2F)nc1C,-17.6%,12.6µM*,-2.8%,1.9%
CCOc1cc(/C=N/Nc2nn3cnnc3c3ccccc23)ccc1O,-7.3%,15.8µM*,0.2%,-15.5%
Cc1ccc(/C=C2\Sc3ccccc3C2=O)s1,-13.5%,11.2µM*,-3.0%,-1.7%
Cc1cccc(-n2c(Cn3nc(C)c([N+](=O)[O-])c3C)n[nH]c2=S)c1,12.4%,-21.0%,-29.0%,-11.5%
SMILES,RE007 growth inh,LmPK inhibitor,Tb PYK inh,Giardia FBPA inh
CC(=Nc1cc(C(=O)c2ccccc2)ccc1N)C1=C(O)CC(C)(C)CC1=O,0.6%,-0.1%,-7.2%,?
N=C1SCC(=O)N1c1ncc(Cc2ccc(F)cc2)s1,28.2µM*,0.1%,-0.7%,-23.1%
CC(C)c1ccc(NC(=O)C2(C)Cc3c(-c4ccc(N(C)C)cc4)ccnc3O2)cc1 (stereo unspecified),14.5%,.,-0.5%,.
S=c1[nH]c2ccccc2n2c(=S)[nH]nc12,17.5%,-15.8%,-26.9%,?
CCCCNC(=O)c1ccc(Cn2c(=S)[nH]c3c([nH]c4ccc(OC)cc43)c2=O)cc1,-2.0%,-1.1%,?,5.4%
O=C(N/N=C/c1cccs1)c1n[nH]c2c1CCC2,-1.3%,25.1µM*,-18.0%,-1.0%
CC1CCCC(NC(=O)c2ccc3c(c2)OCO3)C1C (stereo unspecified),22.5%,.,1.2%,.
S=c1[nH]nc(CSCc2ccccc2Cl)n1-c1ccccc1,6.3%[3.69 µM],12.6µM*,.,8.9%
